# Screening data (PubChem BioAssay)
# MRP resist rev – reversal of MRP1-mediated doxorubicin resistance, primary screen, H69AR cells, doxorubicin co-treatment; H69AR cells + 2 uM doxorubicin, CellTiter-Glo, 72 h; differential viability (reversal), % at 10 µM; hit rate 0.04% among 85,000;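 active = viability drop by adding the cancer drug above about 55%, with treated viability meeting a 40% cutoff, limit read from the data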;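 note: viability without doxorubicin minus viability with 2 µM doxorubicin for each compound; larger differential means the compound sensitizes cells more to doxorubicin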
# ERb coact inh – inhibitors of ERβ-SRC1 coactivator interaction, primary screen, biochemical, TR-FRET, ERβ LBD, SRC-1 peptide; inhibition, % at 25.6 µM; hit rate 1.3% among 86,000; Estrogen receptor beta (Homo sapiens), Q92731; TR-FRET ER-beta LBD / SRC1-Cy5 peptide binding; receptor agonist-loaded with 1 µM estradiol;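 active = compounds whose percent inhibition of the receptor-coactivator binding signal exceeds about 50% in the single-dose screen, limit read from the data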;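 note: 0% = receptor plus peptide wells without compound and 100% = peptide-only wells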
# ERa SRC1 pot – enhancers of ERα–SRC-1 coactivator binding, primary screen, biochemical, TR-FRET, ERα LBD, low estradiol | Estrogen receptor (Homo sapiens), P03372 | hit rate 1.3% among 86,000 | AID 639, 2007 | coactivator binding (% of control), % at 25.6 µM | TR-FRET ERalpha-LBD/SRC-Cy5 coactivator binding, 2 h; 100 = basal binding, no effect; in the data active = activity above about 200%;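 note: binding measured in presence of low estradiol as agonist stimulus; 0% = peptide alone without receptor and 100% = receptor with peptide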
# ERa SRC1 inh – ERα–SRC-1 coactivator interaction inhibitors, primary screen, biochemical, TR-FRET, ERα LBD, estradiol-bound. inhibition, % at 25.6 µM. TR-FRET ER-alpha LBD / SRC-1 peptide. Estrogen receptor (Homo sapiens), P03372. hit rate 1.7% among 86,000. AID 629, 2007; in the data active = inhibition above about 50%;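 note: 0% = receptor plus peptide control and 100% = peptide only without receptor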
# Smad3 inh – Smad3/FoxH1 peptide binding inhibitors, primary screen, biochemical, TR-FRET. TR-FRET Smad3/Dy647-FoxH1 peptide binding, europium anti-His. inhibition, % at 25 µM. hit rate 0.29% among 88,000;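 active = compounds that reduce the energy-transfer binding signal between the protein and its labelled peptide by more than half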;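 note: 0% = Smad3 plus labelled peptide maximal FRET and 100% = peptide-only background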
# MRP1 act – H69AR viability gain despite doxorubicin, primary screen, MRP-1 activator project, H69AR cells, CellTiter-Glo; hit rate 0.61% among 140,000; viability increase, % at 10 µM; viability rescue;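 active = viability gain under doxorubicin at or above a set limit, the compound median plus 3 SD, cut at about 4.7% in these data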;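 note: MRP-1 overexpressing cells given doxorubicin 25 µM after compound pretreatment; 18-22 h compound pretreatment then 72 h with doxorubicin before readout; 0% = doxorubicin-only wells and 100% = vehicle-treated cells without doxorubicin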
# * hit, by the source's call; . = no result shown; [ ] = dose if it differs, or a comment. In the library only some 2.8% were active in any assay of this set; here they are far more common.
SMILES,MRP resist rev,ERb coact inh,ERa SRC1 pot,ERa SRC1 inh,Smad3 inh,MRP1 act
O=C(C1CCC(=O)N1Cc1ccccc1Cl)N1CCC2(CC1)OCCO2 (stereo not drawn),-23,-1,809*[fluorescence artefact?],-6,4,-2
C1C[C@@H]2CN(CCCN3CCOCC3)[C@H](C1)O2,.,.,.,.,4,.
COC1=C(C)C(=O)c2c(c(COC(N)=O)c3n2C[C@@H]2[C@H]3N2C)C1=O (stereo partly drawn),.,.,.,.,11,.
C[C@H](c1ccccc1)N1CCN([C@@H](C)c2ccccc2)CC1,.,.,.,.,14,.
O=C(O)C[C@H]1OCC=C2CN3CC[C@]45C6=CC(=O)C(=O)C([N+](=O)[O-])=C6N[C@H]4[C@H]1[C@H]2C[C@H]35,.,.,.,.,58*,.
COc1cc2c(cc1OC)[C@@]13CCN4C=C5CCO[C@H]6CC(=O)N2[C@H]1[C@H]6[C@H]5C[C@H]43,.,.,.,.,9,.
COC(=O)C(O)(c1ccc(N(C)C(=O)OC(C)C)cc1)C(F)(F)F (stereo not drawn),10,68*,101,4,1,1
O=C(c1cccn2c(=O)c3cc(Br)ccc3nc12)N1CCC2(CC1)OCCO2,6,-7,102,3,-2,4.8*
COc1ccccc1N1C(=O)NC(=O)C(CCc2ccncc2)(CCc2ccncc2)C1=O,24,-11,126,0,4,-2
CC1(C)CCC(C)(C)c2c1ccc(O)c2Cc1c(O)ccc2c1C(C)(C)CCC2(C)C,.,.,.,.,50,.
COc1ccc(C(=O)O[C@@H]2CC[C@@]3(C)[C@@H]4CC[C@@H]5[C@@]6(O)C[C@@H](O)[C@@]7(O)[C@@H](CN8C[C@H](C)CC[C@H]8[C@]7(C)O)[C@]6(O)C[C@@]53O[C@@]42O)cc1OC,.,.,.,.,20,.
C[C@]12CC[C@H](O)C[C@@H]1CC[C@H]1[C@H]2CC[C@@]2(C)[C@H](C3=CC(=O)OC3)[C@H](O)C[C@]12O,.,.,.,.,16,.
CC1=CC(=C2C(=O)NC(=S)NC2=O)C=C(C(F)(F)F)N1C,11,63*[fluorescence artefact?],62,52*[fluorescence artefact?],11,0
CC(C)N1C(=O)CCC1C(=O)N1CCC2(CC1)OCCO2 (stereo not drawn),-1,-7,107,-4,-2,-1
Cc1oc(C(=O)Nc2ccc(O)cc2)cc1COc1ccccc1,-21,52*[fluorescence artefact?],98,7,-12,-5
CCOc1ccccc1N1C(=O)NC(=O)C(CCc2ccncc2)(CCc2ccncc2)C1=O,7,-16,384*,-8,17,-3
COC(=O)c1cc(COc2cc(C)cc3oc(=O)c4c(c23)CCC4)c(C)o1,16,5,114,10,3,.
